The entries come from a sample that favours hits as a whole.
D1 allo mod: allosterically modulates the human D1 dopamine receptor. P21728. HEK293 D1, CRE-luciferase, dopamine EC30 potentiation; actives deviate in either direction. B-score at 10 µM. actives 5.9% (n = 58,000);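 active = luminescence count or its row- and column-corrected plate score outside the 99.7% band of the plate's sample wells, on either side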
hDAT+cocaine: human DAT dopamine uptake with cocaine, either direction | Q01959 | LLC-PK1 hDAT cells, [14C]-dopamine uptake with cocaine IC80; actives deviate in either direction | B-score at 10 µM | actives 1.3% (n = 110,000) | AID 449768;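 active = Z score or B-score, a plate-position-corrected score, falls beyond the plate's 99.7% confidence bounds, in either direction; inactive = both scores lie inside the 99.7% bounds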;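 note: scored against the spread of the other compound wells on the same plate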
Target sequence (Q01959 whole entry, looked up): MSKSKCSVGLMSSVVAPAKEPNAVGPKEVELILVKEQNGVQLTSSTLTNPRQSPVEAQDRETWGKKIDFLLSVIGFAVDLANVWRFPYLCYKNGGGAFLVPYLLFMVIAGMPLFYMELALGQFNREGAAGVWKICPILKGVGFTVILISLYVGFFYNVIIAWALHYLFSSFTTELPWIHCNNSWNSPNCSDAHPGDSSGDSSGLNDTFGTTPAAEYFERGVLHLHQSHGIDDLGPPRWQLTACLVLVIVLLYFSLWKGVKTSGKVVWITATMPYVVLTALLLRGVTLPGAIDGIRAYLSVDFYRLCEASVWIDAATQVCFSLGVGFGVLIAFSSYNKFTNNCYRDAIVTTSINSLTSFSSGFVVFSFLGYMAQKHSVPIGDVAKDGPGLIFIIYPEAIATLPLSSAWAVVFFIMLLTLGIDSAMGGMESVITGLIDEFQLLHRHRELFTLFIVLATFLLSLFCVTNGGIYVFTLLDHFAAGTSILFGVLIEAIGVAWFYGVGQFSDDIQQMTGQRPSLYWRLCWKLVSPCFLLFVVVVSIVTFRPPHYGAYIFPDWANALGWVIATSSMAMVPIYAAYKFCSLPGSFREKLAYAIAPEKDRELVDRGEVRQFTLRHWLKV
EphB4 antag: blocks human EphB4 binding to ephrin-B2; inhibition, % at 7 µM; actives 0.15% (n = 97,000); P54760; EphB4 LBD / TNYL-RAW-Alexa532 peptide, fluorescence polarization; AID 720;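 active = inhibition above the screen-wide mean inhibition plus 3 SD, cut at about 15% in these data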;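 note: 0% = DMSO wells and 100% = excess unlabeled TNYL-RAW peptide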
An asterisk follows results filed as active; . = no result given.

SMILES	D1 allo mod	hDAT+cocaine	EphB4 antag
Cc1ccccc1NC(=O)C(=O)NCc1ccccn1	.	-1.6	-9
O=C(CCc1ccccc1)Nc1cc(Cl)ccc1O	-0.92	0.056	-5
CCCCCCCCCCCC(=O)NC(C(=O)OCC)C(O)c1cccc([N+](=O)[O-])c1 (centres undefined)	.	-0.29	3
CCOC(=O)c1cc(NC(=O)CSc2nnc(CN3CCOCC3)n2C)ccc1Cl	.	-8.9*	4
O=C(O)C1CC(=O)N(Cc2ccccc2)C1 (centres undefined)	-0.21	-0.66	-4
O=C(NCC1(c2ccccc2)CCCC1)C(=O)N1CCOCC1	.	-0.64	-1
CCN(CC)S(=O)(=O)c1ccc2c(c1)C(=NO)c1cc(S(=O)(=O)N(CC)CC)ccc1-2	.	0.93	-7
Cc1ncsc1C(=O)Nc1nc2c(s1)CCCC2	-1.5	0.62	3
O=c1c(-c2ccc(Br)cc2)coc2c(CN3CCOCC3)c(O)ccc12	-1.9	0.73	1
CCN(CC)c1nc(SCC(=O)O)nc(N(CC)CC)n1	1	1.2	4
CCOc1nc(-c2ccccc2)ccc1-c1noc(-c2ccncc2)n1	-0.039	-0.87	.
CCCCC1=CC2=CC(=O)C(C)(OC(=O)CC)C(=O)C2=CN1Cc1ccccc1 (centres undefined)	.	-0.99	.
CCCc1cc(=O)oc2cc3oc(C)c(C)c3cc12	1.3	.	2
CC1=Nn2c(nnc2-c2n[nH]c3c2CCC3)SC1	-0.0096	-8*	6
c1ccc(-c2nc(-n3ccnc3)nc(-n3ccnc3)n2)cc1	2.8	1.8	.
CCOc1ccc(NC(=O)N(CCN2CCOCC2)Cc2ccc3c(c2)CCCN3CC)cc1	1.4	2.1	-1
Cc1c(Cl)cccc1-n1c(SCC(=O)NCc2ccccc2Cl)nnc1-c1ccncc1	.	1.6	4
COc1cccc(C(=O)Nc2cccnc2)c1	.	.	-1
O=C(Cn1c(=O)oc2ccccc21)c1ccccc1	-2.6*	-0.78	1
c1ccc(-c2nc3cnccn3c2Nc2ccc3c(c2)OCCO3)cc1	0.56	2.5*	4
COc1cccc2cc(-c3nc(-c4cccs4)cs3)c(=O)oc12	-2.4*	-0.84	1
COC(C[C@@H]1O[C@H]1[C@H](O)[C@@H](C)OCc1ccccc1)OC	.	-1.3	.
Nc1ccc(Nc2ccccc2)c(Cl)c1	-0.58	-1.1	0
O=C(CN1CCCN(S(=O)(=O)c2ccc(F)cc2)CC1)Nc1ccccc1Br	0.085	3.2*	5
CCOC(=O)C(C)Sc1nc(-c2ccco2)cc(C(F)(F)F)c1C#N (centres undefined)	-1.3	0.23	-5
SMILES	D1 allo mod	hDAT+cocaine	EphB4 antag
CCn1c(SCc2c(F)cccc2Cl)nnc1-c1ccco1	.	-0.51	2
COc1cc2c(C(=O)N3CCN(C4CCCCC4)CC3)cn(CC(C)C)c(=O)c2cc1OC	-5.7*	0.017	-11
Cc1ccc2nc(NCCCO)nc(-c3ccccc3)c2c1	.	3.1*	6
CCCCN(C(=O)Nc1ccc(OCC)cc1)C1CCN(C(C)=O)CC1	.	0.58	3
COc1cc(NC(=O)C2CC(=O)NC3=C2C(=O)CCC3)c(OC)cc1Cl (centres undefined)	.	1.4	3
COC(=O)c1cnn(-c2nc3c(C)cccc3s2)c1C	.	-1.2	-1
CCN(CC)c1ccc2c(c1)CCCN2	-3.4*	-0.023	.
O=C(NC1CCCCC1)c1cccc(Cn2cc(Cl)cn2)c1	.	-0.011	0
C=CCn1c(SCc2cccnc2)nnc1-c1ccncc1	0.05	0.17	-2
Cc1ccc(-n2nc(C(=O)N/N=C/c3cccc(C(F)(F)F)c3)c3ccccc3c2=O)cc1C	.	-0.11	-8
COC(=O)c1ccccc1NC(=O)CSc1nc2c(c(=O)n(C)c(=O)n2C)n1C	0.57	.	0
Cc1cc(C)c2c(-n3cccc3)c(C(=O)NNS(=O)(=O)c3ccc(Cl)cc3)sc2n1	.	2.6	0
C=CCN=C(NC#N)SCc1ccccc1	.	0.62	1
O=C(NCCc1c[nH]c2ccccc12)C(=O)Nc1ccccc1	.	0.0076	.
COC(=O)c1c(C(=O)OC)c2ccncn2c1Cl	.	-0.09	3
CSc1ccccc1NC(=O)c1ccccc1N(Cc1ccccc1)S(C)(=O)=O	.	-0.019	9
O=C(O)c1cccnc1Nc1cccc(C(F)(F)F)c1	-1.7	1.9	.
CCOCCCn1c(=S)[nH]c2cc3c(cc2c1=O)OCO3	-0.27	.	.
O=C(Nc1nc2ccccc2n1CCOc1ccccc1)c1ccco1	0.033	2.3*	-8
CCCN1C=CC(=C2C(=O)c3ccccc3C2=O)C=C1	-5.7*	1.3	.
O=C(Nc1ccccc1Cl)NC1(C(=O)N2CCCC2)CCCCC1	.	-8.9*	3
COc1cccc(C=Nc2cccnc2)c1O	0.54	-7*	-4
COC(=O)CCC(=O)OC1(C)C(=O)C=C2C=C(C3CC3)OC=C2C1=O (centres undefined)	.	-0.74	.
O=C(NC1=NC2CCCCC2N1)c1ccccc1 (centres undefined)	-5.4*	-0.0009	7
c1coc(CNc2nc3ccccc3n2CCN2CCOCC2)c1	-0.71	0.024	1
SMILES	D1 allo mod	hDAT+cocaine	EphB4 antag
O=C(CSc1nnc(-c2ccc(F)cc2)o1)Nc1ccccc1N1CCOCC1	.	3.3*	-8
COc1cccc(NC(=O)C(=O)N/N=C/c2cc(C)n(-c3ccc(Cl)c(Cl)c3)c2C)c1	.	-4.8*	-6
Cc1ccc(NC(=O)c2ccc(-c3nn(C)c(=O)c4ccccc34)cc2)cc1	.	0.84	-4
c1ccc(CCCNc2ncnc3nc[nH]c23)cc1	-0.7	0.66	.
CCOc1cccc(C(=O)Nc2ccccc2N2CCN(C(=O)C(C)C)CC2)c1	-0.28	-9.1*	-4
COc1ccc(CNC(=O)C(C)NC(=O)c2cc3ccccc3o2)cc1 (centres undefined)	0.12	-1.7*	0
O=S(=O)(c1ccccc1)c1nc(-c2ccco2)oc1NCc1cccnc1	4.9*	0.088	.
COc1cc(S(=O)(=O)NCC2OCCc3ccccc32)ccc1-n1cnnn1 (centres undefined)	.	0.32	0
CCC(c1nnnn1CC1CCCO1)N(CCN1CCOCC1)Cc1cc2cc(C)ccc2[nH]c1=O (centres undefined)	-0.4	-1.8*	-3
COc1cc(C2C(C#N)=C(N)OC3=C2C(=O)CCC3)c([N+](=O)[O-])cc1OC (centres undefined)	.	-0.01	0
COc1ccc(C)cc1NC(=O)CSc1nnc(CC(=O)Nc2ccccc2C)n1C	.	0.049	7
C/C(=C\c1ccccc1)C(=O)Nc1cc(C)on1	.	-0.43	3
